PrP UTR inh: inhibition of PrP 5' UTR reporter expression | inhibition, % (no concentration beside the values) | cell-based PrP 5' UTR mRNA reporter, plate reader | 340,000 compounds, 0.35% hits; in the data active means inhibition above about 52%; further: 0 = median of the neutral control wells
PfHsp40 rescue: rescue of yeast from PfHsp40 toxicity, primary screen, S. cerevisiae, ATP luminescence; S. cerevisiae expressing PfHsp40, growth rescue; growth rescue, % at 12.5 µM; 340,000 compounds, 0.68% hits; AID 504582, 2011; in the data active means growth rescue above about 28%, passing the limit was not always enough; inconclusive means no clear call, values can overlap the other calls;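 further: yeast W303a lacking pdr1 and pdr3 grown in galactose medium; growth measured after three days at 30 °C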
FadD28 binding: inhibitors of FadD28 bisubstrate probe binding, primary screen, biochemical, fluorescence polarization, single point; Mycobacterium tuberculosis FadD28 fatty-acid-AMP ligase; inhibition, % at 12.5 µM; 360,000 compounds, 0.22% hits; in the data active means inhibition above about 8.5%, passing the limit was not always enough; inconclusive means no clear call, values can overlap the other calls
TcdB GH inh: TcdB glycohydrolase inhibitors, primary screen, biochemical, single point, plate reader; Toxin B (Clostridioides difficile), P18177; TcdB glycohydrolase enzymatic assay; inhibition, % at 9.99 µM; 350,000 compounds, 0.24% hits; AID 652162, 2013; in the data active means inhibition above about 10%
BioA inh: M. tuberculosis BioA enzyme inhibitors, primary screen, biochemical, plate reader, single point, HTS. purified M. tuberculosis BioA enzyme. inhibition, % at 9.99 µM. 360,000 compounds, 0.096% hits. AID 602481, 2012; in the data active means inhibition above about 40%; inconclusive means no clear call, values can overlap the other calls
* marks the source's active call; other numbers are inactive results; u = inconclusive; x = no result given. Shown are actives, neighbours in structure and some others; about 1.1% of the full set was active somewhere.

SMILES	PrP UTR inh	PfHsp40 rescue	FadD28 binding	TcdB GH inh	BioA inh
CCOC(=O)c1ccc(NC(=O)CCc2nc(-c3ccccc3Cl)no2)cc1	-19.9	33.7*	-2.8	x	0.9
COc1ccc(-c2ccc3c(c2)[C@@H]2[C@@H](CCN2C(=O)c2ccc4c(c2)OCO4)[C@H](CO)N3)cc1	x	x	x	x	-2.6
O=C(NNC(=O)C1CCN(S(=O)(=O)c2ccc(Cl)cc2)CC1)c1ccc(Cl)cc1	8.2	-0.1	-0.7	x	-0.8
Cc1cccc(S(=O)(=O)N2CC[C@H]3[C@@H](CO)N(C)c4ccc(-c5cccc(C#N)c5)cc4[C@H]32)c1	x	x	x	-0.5	x
CCN(CC)c1ccc(/C=C2/C(=O)c3ccc(C(=O)O)cc3C2=O)cc1	-75.0	-1.2	18.0*	2.3	x
CCN(CC)S(=O)(=O)c1ccc(-c2nnc(SCc3nnc(-c4ccc(C)cc4)o3)n2CC)cc1	-12.7	45.3*	0.8	x	13.2
CC1(C)Cc2cccc(OCC(=O)N3CCN(c4cccc(C(F)(F)F)c4)CC3)c2O1	-19.7	41.0*	-4.0	1.0	-0.4
C[C@H]1CN([C@@H](C)CO)C(=O)c2cc(NS(C)(=O)=O)ccc2O[C@H]1CN(C)Cc1ccccc1	x	x	x	0.9	-1.1
C[C@@H]1CN([C@@H](C)CO)S(=O)(=O)c2ccc(-c3ccncc3)cc2O[C@@H]1CN(C)Cc1ccc(Oc2ccccc2)cc1	x	x	x	14.1*	-1.3
CCOc1cc(/C=N\n2nnnc2N)ccc1O	-21.7	-0.4	-2.8	22.6*	0.8
COc1[nH]c(/N=C/c2ccccc2)c(C#N)c1C#N	-14.9	-1.5	27.6*	x	x
Cc1cc(C(=O)CSc2nnc(-c3ccccc3)n2-c2ccccc2)c(C)n1-c1ncn[nH]1	4.0	0.2	-1.9	x	-1.2
CCc1cc(/C(Cc2ccccn2)=N\O)c(O)cc1O	1.9	0.1	-0.5	15.5*	-2.2
COc1ccc(S(=O)(=O)Nc2ccc3c(c2)C(=O)N([C@H](C)CO)C[C@@H](C)[C@H](CN(C)C(=O)C2CCCCC2)OCCCC[C@H](C)O3)cc1	x	x	x	0.5	-0.3
CCOc1ccccc1NC(=O)CCNS(=O)(=O)c1cccc2nonc12	-21.5	1.0	-1.6	13.8*	-1.6
CC(C)N(Cc1ccccc1)C(=S)NCCN1CCOCC1	-16.7	35.3*	-1.8	0.1	x
CCCCn1c(-c2ccccc2C)nc2cc3[nH]c(=O)c(C(C)C)nc3cc21	-11.4	1.1	-3.7	11.3*	3.6
O=C(NNC(=S)NC(=O)c1cccnc1)c1ccccc1	1.7	-0.3	0.8	x	-0.8
CCOC(=O)c1ccc(NC(=O)CC2C(=O)OCCN2CC)cc1 (centres undefined)	-6.4	218.6*	0.3	-0.9	x
C[C@H]1CN([C@@H](C)CO)C(=O)c2cccc(NS(=O)(=O)c3ccccc3)c2O[C@H]1CN(C)S(=O)(=O)c1ccc(F)cc1	x	x	x	x	-4.2
c1ccc2nc(N3CCCC3)c(N3CCCC3)nc2c1	-5.8	-1.8	-1.2	x	0.2
Cc1[nH]n(-c2ccc(Cl)cc2)c(=O)c1C(=O)c1ccccc1	-30.2	86.9*	-1.8	-0.6	0.1
Cc1[nH]n(-c2cccc3ccccc23)c(=O)c1/C=N/NC(=O)c1cccc([N+](=O)[O-])c1	-43.8	83.0*	-2.7	x	-0.6
COc1cc(/C=N/n2c(-c3cc(C)[nH]n3)n[nH]c2=S)cc(OC)c1OC	-2.8	-0.5	-3.2	9.4	5.0
CCOC(=O)CSC1=C(C#N)C(c2ccc(Cl)cc2)CC(=O)N1 (centres undefined)	-23.7	0.7	-2.0	0.5	2.4
SMILES	PrP UTR inh	PfHsp40 rescue	FadD28 binding	TcdB GH inh	BioA inh
CCCCCOc1ccc(CSc2n[nH]c(C)n2)cc1	-35.0	271.4*	-0.8	1.1	x
COc1ccc(OCC(=O)Nc2nccs2)cc1	24.2	-0.7	-3.6	0.8	-2.4
COc1ccc2cc3c(nc2c1)OCC3	-17.3	1.4	0.3	11.5*	-2.4
Cc1nc(Nc2ccc(Cl)c(Cl)c2)sc1C(=O)Nc1ccccc1	-19.8	103.4*	-8.2	0.2	0.5
COc1ccccc1NC(=O)NNC(=O)c1cc2ccccc2cc1O	-18.6	7.7	0.7	-1.6	-2.1
COc1cc2c(cc1OC)[C@@]13ON=C(c4ccc(OCCO)cc4)[C@@H]1CCN3CC2	x	x	x	1.3	x
CC(C)NC(=O)N(C)C[C@@H]1Oc2ccc(NS(=O)(=O)c3cn(C)cn3)cc2CC(=O)N([C@H](C)CO)C[C@@H]1C	x	x	x	0.4	-1.9

Bioassay records as filed in PubChem BioAssay.
